The source of these data is PubChem BioAssay (NCATS).

A number with no mark means an inactive call. Results filed as inconclusive are left out. The source made the active and inactive calls. Unless noted, the call rests on the fitted dose curve; in most records, active means well fitted curve in the direction sought with a large enough effect; inconclusive means small, poorly fitted or top-dose-only effect, or another doubt; inactive means no such curve, though single readings can be large; an effect the other way counts as inactive or inconclusive.

For assay [1], the target named is Glucocorticoid receptor (Homo sapiens) (UniProt P04150). Briefly: GR-GFP Redistribution (AID 450;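 active means compounds whose dose series gives a full or clear partial fitted curve of increased nuclear translocation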; further: potency means the concentration at half of the fitted maximal effect). As to conditions: U2OS GR-GFP nuclear translocation, laser cytometry, 2 h.
Sequence of Glucocorticoid receptor (Homo sapiens) (P04150 whole entry, looked up, the tested form may be a part): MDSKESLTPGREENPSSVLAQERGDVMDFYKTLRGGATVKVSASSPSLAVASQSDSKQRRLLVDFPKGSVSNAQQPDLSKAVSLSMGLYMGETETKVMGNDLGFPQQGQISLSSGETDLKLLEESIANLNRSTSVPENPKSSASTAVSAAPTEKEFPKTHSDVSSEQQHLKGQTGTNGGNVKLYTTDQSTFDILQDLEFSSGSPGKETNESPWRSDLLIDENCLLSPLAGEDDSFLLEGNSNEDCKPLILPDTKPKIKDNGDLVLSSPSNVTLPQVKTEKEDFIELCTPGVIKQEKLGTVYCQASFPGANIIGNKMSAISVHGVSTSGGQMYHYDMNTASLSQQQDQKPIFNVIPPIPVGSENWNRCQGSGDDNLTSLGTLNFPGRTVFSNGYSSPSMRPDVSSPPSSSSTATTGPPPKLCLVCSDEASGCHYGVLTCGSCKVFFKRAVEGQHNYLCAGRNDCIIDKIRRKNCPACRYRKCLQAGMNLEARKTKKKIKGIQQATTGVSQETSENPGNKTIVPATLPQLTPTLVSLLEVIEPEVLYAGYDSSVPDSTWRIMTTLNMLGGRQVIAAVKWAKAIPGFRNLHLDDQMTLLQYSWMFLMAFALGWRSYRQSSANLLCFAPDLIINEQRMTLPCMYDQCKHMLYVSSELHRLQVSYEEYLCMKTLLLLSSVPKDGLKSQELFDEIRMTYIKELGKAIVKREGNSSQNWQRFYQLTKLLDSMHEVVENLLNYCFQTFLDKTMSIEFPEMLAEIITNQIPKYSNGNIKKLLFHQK
For assay [2] the target is unchanged. Briefly: GR-EFC Redistribution (AID 451; calls by dose curve; further: potency means the concentration at half of the fitted maximal effect). As to conditions: CHO-K1 GR-EFC translocation, beta-gal luminescence, 2 h. The essentials: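 CHO-K1 cells expressing nuclear EA and GR-ED fragments of b-gal; compounds titrated up to 46 uM final, 2 h at 37 C. GR nuclear translocation read as complemented b-gal luminescence after 1 h RT detection.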
For assay [3], the target named is Mitogen-activated protein kinase 10 (Mus musculus) (UniProt Q61831). Briefly: JNK3 AlphaScreen Assay (AID 530; active means well fitted curve in either direction with a large enough effect, not every such curve was filed as active;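 further: kinase came from lysate of stimulated human HepG2 cells; signal reports phosphorylation of biotinylated GST-cJun 1-79 at Ser73 with 10 µM ATP; series mostly up to about 57 µM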). Put shortly:
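Pre-activated (IL-1β/TNFα) JNK3 in HepG2 lysates phosphorylates biotin-GST-cJun(1-79), 10 uM ATP; anti-phospho-cJun(Ser73) AlphaScreen read at room temperature, pH 7.6 Tris buffer. Compounds pre-incubated 15 min as titrations.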

The target in assay [4] is 3',5'-cyclic-AMP phosphodiesterase 4B (Homo sapiens) (UniProt Q07343). Briefly: qHTS Assay for Inhibitors of PDE-IV (AID 607; active means well fitted activation curve with a large enough effect in the main read-out, with a control signal flat, not every such curve was filed as active). The essentials: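 Cell-based read-out of cAMP via a modified cyclic nucleotide-gated channel and membrane potential dye (535/590 nm) in HEK293 cells expressing PDE4 endogenously. Compounds tested up to 22.9 uM final; 100 uM RO 20-1724 reference.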
Sequence of 3',5'-cyclic-AMP phosphodiesterase 4B (Homo sapiens) (Q07343 whole entry, looked up): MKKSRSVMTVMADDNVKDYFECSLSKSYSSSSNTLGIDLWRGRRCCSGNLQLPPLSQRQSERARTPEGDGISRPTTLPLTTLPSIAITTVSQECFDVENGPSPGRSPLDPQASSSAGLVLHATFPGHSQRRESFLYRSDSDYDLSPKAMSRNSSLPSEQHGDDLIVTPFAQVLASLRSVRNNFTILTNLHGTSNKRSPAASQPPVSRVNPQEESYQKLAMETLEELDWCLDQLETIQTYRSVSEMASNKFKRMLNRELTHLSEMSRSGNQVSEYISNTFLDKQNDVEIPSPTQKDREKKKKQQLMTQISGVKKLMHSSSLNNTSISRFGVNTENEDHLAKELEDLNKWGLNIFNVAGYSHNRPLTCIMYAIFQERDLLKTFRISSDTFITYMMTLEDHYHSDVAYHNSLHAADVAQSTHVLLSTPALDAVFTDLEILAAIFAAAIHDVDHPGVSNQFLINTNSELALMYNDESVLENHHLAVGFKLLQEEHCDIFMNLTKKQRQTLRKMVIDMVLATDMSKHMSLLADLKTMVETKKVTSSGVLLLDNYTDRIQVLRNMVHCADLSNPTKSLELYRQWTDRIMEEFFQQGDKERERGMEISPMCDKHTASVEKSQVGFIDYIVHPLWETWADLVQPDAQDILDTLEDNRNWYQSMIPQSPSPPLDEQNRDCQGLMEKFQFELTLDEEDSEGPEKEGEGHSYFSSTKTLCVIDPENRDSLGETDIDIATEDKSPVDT
In general terms: In qHTS, concentration-response curves come from the screen itself.

In assay [5] the target is Ubiquitin carboxyl-terminal hydrolase 1 (Homo sapiens) (UniProt O94782). In words: Inhibitors of USP1/UAF1: Pilot qHTS (AID 504865). Further: nearly all actives have a fitted effect of over 35% in size. Further: potency means the concentration at half of the fitted maximal effect. Put shortly: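 USP1/UAF1 complex (1nM) preincubated with compound 15 min at room temperature, then Ub-Rho substrate (150nM final) added. Fluorescence read kinetically at 480/540 nm, 6 reads every 60 seconds. Buffer: 50mM HEPES pH 7.8, 0.5mM EDTA, 0.1 mg/ml BSA, 1mM TCEP, 0.01% Tween-20.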
Sequence of Ubiquitin carboxyl-terminal hydrolase 1 (Homo sapiens) (O94782 whole entry, looked up): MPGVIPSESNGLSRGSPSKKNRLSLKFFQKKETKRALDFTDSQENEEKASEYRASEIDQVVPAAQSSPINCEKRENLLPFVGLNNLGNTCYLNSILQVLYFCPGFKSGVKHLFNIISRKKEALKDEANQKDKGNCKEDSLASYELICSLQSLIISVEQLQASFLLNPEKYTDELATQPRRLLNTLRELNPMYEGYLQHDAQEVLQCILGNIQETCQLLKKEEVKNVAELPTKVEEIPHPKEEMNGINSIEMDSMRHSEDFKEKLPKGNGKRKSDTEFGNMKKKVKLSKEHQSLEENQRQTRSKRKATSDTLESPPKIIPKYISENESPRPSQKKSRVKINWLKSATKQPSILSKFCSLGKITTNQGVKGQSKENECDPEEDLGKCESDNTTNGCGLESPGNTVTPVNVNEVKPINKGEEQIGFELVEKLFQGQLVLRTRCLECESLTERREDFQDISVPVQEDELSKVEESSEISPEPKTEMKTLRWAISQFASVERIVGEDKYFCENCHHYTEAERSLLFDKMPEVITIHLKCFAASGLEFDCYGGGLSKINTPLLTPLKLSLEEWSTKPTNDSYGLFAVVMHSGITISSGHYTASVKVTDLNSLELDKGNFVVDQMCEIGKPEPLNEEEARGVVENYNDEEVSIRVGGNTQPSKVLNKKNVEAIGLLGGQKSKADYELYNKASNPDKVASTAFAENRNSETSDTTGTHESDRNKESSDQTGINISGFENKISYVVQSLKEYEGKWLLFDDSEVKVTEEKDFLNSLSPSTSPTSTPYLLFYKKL

The target of assay [6] is DNA dC->dU-editing enzyme APOBEC-3G (Homo sapiens) (UniProt Q9HC16). In words: qHTS for inhibitors of Vif-A3G interactions: Validation (AID 588379). Put shortly: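 HeLa cells stably expressing Vif and A3G-eYFP, 700 cells/well, incubated overnight at 37 deg C, then exposed to compound overnight at 37 deg C. Inhibition of Vif-mediated degradation read as increased yellow fluorescence (Ex 488/Em 500-530) by laser-scanning cytometry.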
Sequence of DNA dC->dU-editing enzyme APOBEC-3G (Homo sapiens) (Q9HC16 whole entry, looked up): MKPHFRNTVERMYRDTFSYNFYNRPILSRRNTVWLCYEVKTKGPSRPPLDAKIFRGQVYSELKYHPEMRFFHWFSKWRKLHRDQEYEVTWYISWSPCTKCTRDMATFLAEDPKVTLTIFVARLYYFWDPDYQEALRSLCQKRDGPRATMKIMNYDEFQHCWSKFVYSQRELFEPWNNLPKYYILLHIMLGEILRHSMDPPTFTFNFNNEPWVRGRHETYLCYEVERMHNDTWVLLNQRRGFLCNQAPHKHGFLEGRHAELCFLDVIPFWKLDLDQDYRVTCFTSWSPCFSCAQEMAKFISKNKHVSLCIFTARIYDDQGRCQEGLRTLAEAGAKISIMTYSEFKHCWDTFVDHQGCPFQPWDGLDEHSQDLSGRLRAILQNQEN

For assay [7], the system named is Zika virus NS2B-NS3 protease. In words: Primary screen GU AMC qHTS for Zika virus inhibitors (AID 1347154). Further: nearly all actives have a fitted effect of over 70% in size. The essentials: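 Unlinked Zika NS2B hydrophilic domain–NS3 protease complex at 25 nM in 10 mM Tris-HCl pH 8.0, 0.01% Tween 20, with an AMC peptide substrate. Fluorescence change (340/450 nm) over 15 min at room temperature, normalized to controls, fitted to 4-parameter Hill.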

Assay [8] in a line: Primary qHTS for small molecule stabilizers of the endoplasmic reticulum resident proteome: Secreted ER Calcium Modulated Protein (SERCaMP) assay (AID 1508630). Put shortly: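 GLuc-SERCaMP-expressing SH-SY5Y cells, pretreated 16 h with compound, are challenged with thapsigargin to empty ER calcium stores; after 4 h, coelenterazine is added directly to the medium and luminescence is imaged.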

The target in assay [9] is Cytochrome P450 3A4 (Homo sapiens) (UniProt P08684). Briefly: qHTS Assay for Activators of Cytochrome P450 3A4 (AID 885). Further: nearly all actives have a fitted effect of over 65% in size. Put shortly: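 Signal was normalized against complete inhibition by 57 uM ketoconazole. The reaction used 20nM CYP3A4 with 25uM Luciferin-PPXE, 10-min compound preincubation and a 60-min NADPH-supported step at RT.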
Sequence of Cytochrome P450 3A4 (Homo sapiens) (P08684 whole entry, looked up): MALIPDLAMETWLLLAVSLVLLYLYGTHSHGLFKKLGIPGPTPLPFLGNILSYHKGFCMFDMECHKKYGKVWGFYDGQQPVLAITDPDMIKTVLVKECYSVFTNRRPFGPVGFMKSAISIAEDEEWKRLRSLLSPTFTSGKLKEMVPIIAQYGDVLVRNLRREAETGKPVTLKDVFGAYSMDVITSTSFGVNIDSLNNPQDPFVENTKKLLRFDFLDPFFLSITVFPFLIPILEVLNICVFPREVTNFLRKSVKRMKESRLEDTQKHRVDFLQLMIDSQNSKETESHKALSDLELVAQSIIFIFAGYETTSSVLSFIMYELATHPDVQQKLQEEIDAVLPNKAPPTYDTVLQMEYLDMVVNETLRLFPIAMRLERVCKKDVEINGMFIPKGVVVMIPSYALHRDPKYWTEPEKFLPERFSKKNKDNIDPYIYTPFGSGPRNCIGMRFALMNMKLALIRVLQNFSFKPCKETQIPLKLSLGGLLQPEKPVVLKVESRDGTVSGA
For assay [10], the target named is Cytochrome P450 1A2 (Homo sapiens) (UniProt P05177). Briefly: p450-cyp1a2 (AID 410; calls by dose curve; further: potency means the concentration at half of the fitted maximal effect). Put shortly:
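20nM CYP1A2 with 100uM Luciferin-ME (at Km) in 100mM KPO4; compound preincubated 10 min, NADPH regeneration added, 60 min at room temperature. Luciferin quantified by luminescence after detection reagent; normalized to 57 uM furafylline.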

For assay [11], the target named is Cytochrome P450 2D6 (Homo sapiens) (UniProt P10635). In words: qHTS Assay for Inhibitors and Substrates of Cytochrome P450 2D6 (AID 891). Further: potency means the concentration at half of the fitted maximal effect; nearly all actives have a fitted effect of over 60% in size. Put shortly: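 Human CYP2D6 (5 nM) with 30 uM Luciferin-ME EGE (at Km) in 100 mM KPO4, compound preincubated 10 min, then NADPH regeneration system for 60 min at room temperature. Luciferin read by luminescence; normalized to 1.43 uM quinidine.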
Sequence of Cytochrome P450 2D6 (Homo sapiens) (P10635 whole entry, looked up): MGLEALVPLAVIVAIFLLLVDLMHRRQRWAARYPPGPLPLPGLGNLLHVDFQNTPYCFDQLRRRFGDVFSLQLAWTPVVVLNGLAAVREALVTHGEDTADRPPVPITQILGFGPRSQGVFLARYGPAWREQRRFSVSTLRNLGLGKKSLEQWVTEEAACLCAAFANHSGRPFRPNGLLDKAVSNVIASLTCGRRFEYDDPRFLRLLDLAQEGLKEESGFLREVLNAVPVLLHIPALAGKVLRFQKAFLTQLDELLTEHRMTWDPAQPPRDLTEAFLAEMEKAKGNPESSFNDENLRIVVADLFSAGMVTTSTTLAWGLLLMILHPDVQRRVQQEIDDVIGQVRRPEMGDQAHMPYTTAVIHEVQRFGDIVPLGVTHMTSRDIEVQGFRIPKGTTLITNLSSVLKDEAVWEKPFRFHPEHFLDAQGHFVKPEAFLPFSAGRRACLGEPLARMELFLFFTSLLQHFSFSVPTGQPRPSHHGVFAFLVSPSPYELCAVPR

The target of assay [12] is Cytochrome P450 3A4 (Homo sapiens) (UniProt P08684). In words: qHTS Assay for Inhibitors and Substrates of Cytochrome P450 3A4 (AID 884). Further: potency means the concentration at half of the fitted maximal effect; nearly all actives have a fitted effect of over 50% in size. The essentials: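 20 nM human CYP3A4 with 25 uM Luciferin-PPXE (at KM) in 200 mM KPO4, preincubated 10 min with compound; NADPH regeneration started a 60 min RT reaction. Luciferin detected by luminescence, normalized to 57 uM ketoconazole as full inhibition.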

Sequence of Cytochrome P450 1A2 (Homo sapiens) (P05177 whole entry, looked up): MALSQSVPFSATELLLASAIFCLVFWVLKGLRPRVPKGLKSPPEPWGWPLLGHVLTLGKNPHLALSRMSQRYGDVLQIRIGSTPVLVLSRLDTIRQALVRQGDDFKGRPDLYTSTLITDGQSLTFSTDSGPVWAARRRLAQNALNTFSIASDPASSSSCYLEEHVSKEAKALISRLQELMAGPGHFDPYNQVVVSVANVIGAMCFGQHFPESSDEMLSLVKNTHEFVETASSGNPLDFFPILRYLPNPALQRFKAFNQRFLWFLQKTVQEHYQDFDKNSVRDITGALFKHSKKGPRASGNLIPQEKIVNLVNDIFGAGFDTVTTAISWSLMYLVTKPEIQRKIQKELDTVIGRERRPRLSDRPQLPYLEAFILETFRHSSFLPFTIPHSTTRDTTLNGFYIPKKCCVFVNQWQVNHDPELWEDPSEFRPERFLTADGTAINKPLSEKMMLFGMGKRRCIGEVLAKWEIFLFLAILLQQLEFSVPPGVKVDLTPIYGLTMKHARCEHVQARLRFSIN

Turning to `C[C@@H]1Nc2ccc(Cl)cc2S(=O)(=O)N1`, the Potency in [1] and in assay [2] was over 46 µM each time. In addition, the Potency entry in [3], in assay [4], in assay [5], in assay [6], in assay [7] and in assay [8] was “inactive” throughout.

On to `CCCCCC(=O)O[C@H](CC(=O)O)C[N+](C)(C)C`, for which the Potency in assay [1] and in assay [2] was over 46 µM throughout. For the same compound, the Potency entry in assay [3], in assay [5], in assay [6], in [7] and in assay [8] was “inactive” in each case.

`c1ccc2sc(N3CCN(Cc4ccc5c(c4)OCO5)CC3)nc2c1`: the Potency in assay [1] and in assay [2] was over 46 µM in each case. For the same compound, the Potency entry in [3], in assay [9], in assay [5], in [6], in assay [7] and in assay [8] was “inactive” in each case.

On to `COc1cccc(C=NC=Nc2cccc(OC)c2)c1`, for which the figures for the Potency in [10], in [1] and in assay [2] were 1 µM (active), over 46 µM and over 46 µM, respectively. Further, the Potency result in assay [9], in [6], in assay [7] and in assay [8] was “inactive” throughout.

For `O=C1C(=O)N(Cc2ccc(Cl)c(Cl)c2)c2ccccc21`, the Potency was 12.6 µM (active) in [10], over 46 µM in assay [1], over 46 µM in assay [2] and 3.98 µM (active) in assay [11]. Besides, the Potency entry in assay [6], in assay [7] and in assay [8] was “inactive” each time.

Turning to `CC#CCOC(=O)C1=CCCN(C)C1`, the Potency in assay [1] and in [2] was over 46 µM each time. The Potency result in [3], in assay [4], in [5], in assay [6], in [7] and in [8] was “inactive” in each case.

With `CC[C@@H](C)[C@H]1O[C@]2(CC[C@@H]1C)C[C@@H]1C[C@H](C/C=C(/C)[C@H](O[C@@H]3C[C@H](OC)[C@H](O[C@@H]4C[C@H](OC)[C@@H](O)[C@H](C)O4)[C@H](C)O3)[C@@H](C)/C=C\C=C3CO[C@@H]4[C@H](O)C(C)=C[C@@H](C(=O)O1)[C@]34O)O2` (tested in a mixture with another compound), the Potency result in assay [10], in [4], in assay [6], in assay [7] and in assay [8] was “inactive” each time. Also, the Potency in assay [1] and in [2] was over 46 µM throughout.

Take `CC(=O)NCCc1c(Cc2ccccc2)[nH]c2ccccc12`: the Potency in assay [10] was 12.6 µM (active); in assay [1], over 46 µM; in assay [2], over 46 µM; in assay [12], 7.94 µM (active). Also, the Potency result in assay [4], in assay [9], in assay [6], in [7] and in [8] was “inactive” each time.

Take `O=C(c1c(O)c2ccc(Cl)cc2[nH]c1=O)C1CC1`: the Potency in assay [1] and in assay [2] was over 46 µM in each case. Besides, the Potency result in assay [3], in [4], in [9], in assay [5], in assay [6] and in [7] was “inactive” throughout. In assay [8], the Potency entry is “inactive”.

As for `CCCCCCCC(=O)O[C@H](CC(=O)O)C[N+](C)(C)C`, the Potency in assay [1] and in assay [2] was over 46 µM throughout. In addition, the Potency result in [3], in assay [5], in assay [6], in assay [7] and in assay [8] was “inactive” in each case.

As to `C[C@@H]1c2ccccc2CN1CC1=NCCN1`, the Potency is over 46 µM in assay [1], over 46 µM in [2] and 50.1 µM (active) in [5]. Also, the Potency result in [4], in assay [9], in assay [6], in assay [7] and in assay [8] was “inactive” in each case.

For `COc1cc(OC)c(C(=O)CCCCN2CCC3(CC2)NC(=O)NC3=O)cc1NS(=O)(=O)c1ccc(C(F)(F)F)cc1`, the Potency entry in assay [10], in assay [4], in assay [9], in assay [6], in assay [7] and in assay [8] was “inactive” in each case. The Potency in assay [1] and in [2] was over 46 µM in each case.

Regarding `O=C(O)CC/C=C\C[C@@H]1CO[C@H](c2ccccc2Cl)O[C@@H]1c1ccccc1O`, the Potency in [1] and in assay [2] was over 46 µM each time. Besides, the Potency result in [3], in assay [9], in assay [5], in assay [6], in assay [7] and in assay [8] was “inactive” in each case.
